The values below come from PubChem BioAssay (Tox21).

Results filed as inconclusive are left out. Where a call stands in place of a potency, no number is given. Calls of active or inactive are those of the source. Calls follow the shape of the dose curve; as a rule, active = well fitted cell-killing curve with a large enough effect in the repeat runs; inconclusive = weak or mixed curves, or effect the other way; inactive = no such curve, though single readings can be large or run the other way.
Potency is read from the fitted curve at half-maximal effect.

The nature of the experiment: qHTS assay to identify small molecule antagonists of the progesterone receptor (PR) signaling pathway - cell viability counter screen (AID 1346798). Also: nearly all actives have a fitted effect of over 50% in size. Conditions: PR-UAS-bla HEK293T viability, CellTiter-Glo luminescence, 16 h; series mostly up to 92.4 µM. The text has this: National Center for Advancing Translational Sciences [NCATS]
NIH Chemical Genomics Center [NCGC]
U.S. Environmental Protection Agency [EPA]
National Institutes of Environmental Health Sciences [NIEHS]
National Toxicology Program [NTP]
U.S. Food and Drug Administration [FDA]
Progesterone receptor (PR), a nuclear hormone receptor, plays an important role in development, metabolic homeostasis and reproduction. It is activated by the steroid hormone progesterone. Endocrine disrupting chemicals (EDCs) and their interactions with steroid hormone receptors like PR causes disruption of normal endocrine function. To identify the compounds that inhibit PR signaling, a PR-UAS-bla GripTite cell line i.e. PR-UAS-bla HEK293T (Invitrogen, Carlsbad, CA, USA) containing a beta-lactamase reporter gene under the control of an UAS response element was used to screen Tox21 10K compound library. The cytotoxicity of the Tox21 compound library against the PR-bla cell line was tested in parallel by measuring the cell viability using CellTiter-Glo assay in the same wells.
Tox21 Assay Protocol Summary:
PR-UAS-bla HEK293T cells were dispensed at 3,000 cells/4 uL of assay medium containing 2% charcoal stripped FBS per well into black wall/clear-bottom 1536-well plates using a Multidrop Combi (ThermoFisher Scientific, Waltham, MA) dispenser. After the assay plates were incubated at a 37C and 5% CO2 for 4 hr, 23 nL of compounds dissolved in DMSO, positive controls or DMSO only was transferred to the assay plate by a Pintool station (Kalypsys, San Diego, CA), followed by addition of 1 uL of R5020 in assay medium using a Flying Reagent Dispenser (FRD, Aurora Discovery, San Diego, CA). The plates were incubated at 37C and 5% CO2 for 16 hr. Then 1 uL of LiveBLAzer B/G FRET substrate was added using a Flying Reagent Dispenser, the plates were incubated at room temperature for 2 hours, and fluorescence intensity was measured by an Envision plate reader (PerkinElmer, Shelton, CT). For cell viability readout that measures cytotoxicity, 4 uL/well of CellTiter-Glo reagent was added into the assay plates using a FRD. After 30 min incubation at room temperature, the luminescence intensity in the plates was measured using a ViewLux (PerkinElmer) plate reader.
In the case of `S=C=Nc1ccccc1`, the Potency result is “inactive”.
The same measure, in the same setting: with `CCOP(=O)(OCC)Oc1cc(C)nc(C(C)C)n1` the entry was “inactive”; with `C1=CCC=C1`, “inactive”.
Take `Oc1ccc(Cl)c(Cl)c1`: the Potency entry is “inactive”.
On the same count and under the same terms, then `Clc1cc(Cl)c(-c2cc(Cl)c(Cl)cc2Cl)cc1Cl`, with “inactive”; and `COc1ccc2c(c1OC)C(=O)O[C@@H]2[C@H]1c2cc3c(cc2CCN1C)OCO3`, with “inactive”.
For `CSC(C)(C)/C=N/O`, the Potency entry is “inactive”.
On the same count and under the same terms, with `N#Cc1c[nH]cc1-c1cccc2c1OC(F)(F)O2` the entry was “inactive”; with `O=[N+]([O-])C(Br)Br`, “inactive”.
The same measure, in the same setting: then `N#CSCc1ccccc1`, with “inactive”.
For `Clc1c(Cl)c(Cl)c(Cl)c(Cl)c1Cl`, the activity change, negative = cytotoxicity was -0.673% [at 8.39 µM] (inactive).
Regarding `N#Cc1ccc(N(CC(N)=O)CC(F)(F)F)cc1C(F)(F)F`, the Potency entry was “inactive”.
Same read-out and setting: with `Clc1ccc(C(Cl)(Cl)Cl)cc1Cl` the entry was “inactive”; with `CC(Cc1ccccc1)N(C)Cc1ccco1` (stereo not given), “inactive”.
On the same count and under the same terms, with `CC(=O)[O-].CC(=O)[O-].O.O.[Zn+2]` the entry was “inactive”.
Still for that read-out and setting: then `O=C(Nc1ccc(F)cc1F)c1cccnc1Oc1cccc(C(F)(F)F)c1`, with “inactive”.
For the molecule `COC(=O)/C=C(\C)OP(=O)(OC)OC`, the Potency entry is “inactive”.
Same read-out and setting: with `N#Cc1c2ccccc2cc2ccccc12` the entry was “inactive”; with `CC(C)C(Br)C(=O)NC(N)=O` (stereo not given), “inactive”.
For the molecule `[Cl-].[Cl-].[Sn+2]`, the Potency result was “inactive”.
The same measure, in the same setting: with `CC(C)=CC1C(C(=O)OC(C#N)c2cccc(Oc3ccccc3)c2)C1(C)C` (stereo not given) the entry was “inactive”; with `O=[N+]([O-])c1ccccc1-c1ccccc1`, “inactive”; with `[O-][Cl+3]([O-])([O-])O`, “inactive”.
With `CCC1COC(Cn2cncn2)(c2ccc(Cl)cc2Cl)O1` (stereo not given), the Potency result is “inactive”.
On to `ClCBr`, for which the Potency entry was “inactive”.
Same read-out and setting: then `C[C@]12CC[C@H]3[C@@H](CCC4=CC(=O)CC[C@@H]43)[C@@H]1CC[C@@H]2OC(=O)CCc1ccco1`, with “inactive”; and `COc1nc(C)nc(NC(=O)NS(=O)(=O)c2ccccc2Cl)n1`, with “inactive”.
Same read-out and setting: then `CC(=O)[O][Sn]([c]1ccccc1)([c]1ccccc1)[c]1ccccc1`, with 0.273 µM (active).
On the same count and under the same terms, with `Nc1nc(N)nc(Cl)n1` the entry was “inactive”; with `COP(=O)(OC)O/C(=C\Cl)c1cc(Cl)c(Cl)cc1Cl`, “inactive”.
With `CC(=O)[O][Pb]([c]1ccccc1)([c]1ccccc1)[c]1ccccc1`, the Potency was 4.33 µM (active).
On the same count and under the same terms, then `CNC(=O)/C=C(\C)OP(=O)(OC)OC`, with “inactive”; and `CC(Cc1ccc2c(c1)OCO2)NO` (stereo not given), with “inactive”; and `ClC(Cl)C(Cl)(Cl)Cl`, with “inactive”.
Same read-out and setting: then `N#Cc1sc2c(=O)c3ccccc3c(=O)c=2sc1C#N`, with 30.6 µM (active); and `CNN`, with “inactive”; and `CCC(C)Br` (stereo not given), with “inactive”.
Still for that read-out and setting: then `c1ccc(N=NNc2ccccc2)cc1`, with “inactive”; and `CC(C)(C)c1ccc(OP(=O)(Oc2ccccc2)Oc2ccccc2)cc1`, with “inactive”.
As for `Cc1cnc2c(C(=O)O)c(Cl)ccc2c1`, the Potency result was “inactive”.
